Measured values published in PubChem BioAssay.
Measured potencies and affinities stand elsewhere. Values without a mark were called inactive.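 The calls were made as follows: active = a fitted half-maximal concentration no higher than twice the top valid tested dose, with signal falling as cells die; inconclusive = flat curve between -70% and -30%, or poor fit; inactive = the rest, including signal rising instead of falling.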

experiment: HeLa cell cytotoxicity, dose response, cytotoxicity control, ATP luminescence, cherry-pick samples (AID 687004); details: HeLa viability, ATP luminescence (CellTiter-Glo), 48 h; series mostly up to 26 µM; activity change, negative = cytotoxicity: at the top concentration;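 also: 0% = neutral control median and -100% = staurosporine 10 µM control median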

Row | Structure (SMILES) | activity change, negative = cytotoxicity
1 | Cc1ccc(NC(=O)C2(C)CCN2C(=O)CC2CCCC2)cc1 (stereo not drawn) | -2.39% [at 38 µM]
2 | O=C(NCC[C@H]1CC[C@@H](NS(=O)(=O)c2ccc(F)cc2)[C@H](CO)O1)c1ccc2c(c1)OCO2 | -2.62%
3 | N#C[C@@H]1[C@@H](c2ccccc2)[C@@H](CO)N1C(=O)Cc1ccccc1 | -0.713%
4 | CCS(=O)(=O)N1CCCCN2[C@H](CO)[C@@H](c3ccc(-c4ccc(C#N)cc4)cc3)[C@@H]2C1 | -1.29%
5 | CO[C@H]1CN(C)C(=O)c2cc(NS(=O)(=O)c3ccc(C)cc3)ccc2OC[C@H](C)N(C)C[C@H]1C | 5.25%
6 | CO[C@@H]1CN(C)C(=O)c2cc(NS(=O)(=O)c3ccc(C)cc3)ccc2OC[C@@H](C)N(C)C[C@@H]1C | 7.14%
7 | COc1ccc(CN(C)C[C@@H]2OCCCC[C@H](C)Oc3ccc(N(C)C)cc3C(=O)N([C@H](C)CO)C[C@@H]2C)cc1 | 9.74%
8 | CCc1ccc(NC(=O)C2NC(=O)CC2c2ccccc2)cc1 (stereo not drawn) | 8.22% [at 42 µM]
9 | COCC(=O)N1[C@H](C#N)[C@H](c2ccc(C#Cc3ccccc3F)cc2)[C@H]1CO | 7.09%
10 | C[C@H](CO)N1C[C@H](C)[C@H](CN(C)C(=O)NC2CCCCC2)OCCCC[C@H](C)Oc2ccc(NC(=O)C3CCCCC3)cc2C1=O | 7.99%
11 | CC(NC(=O)COc1ccc([N+](=O)[O-])cc1)c1ccccc1 (stereo not drawn) | 18.5%
12 | O=C(Nc1ccccc1)N[C@@H]1CC[C@@H](CCNC(=O)c2ccccc2F)O[C@H]1CO | 17.2%
13 | C[C@H](CO)N1C[C@H](C)[C@H](CN(C)C(=O)c2ccccn2)Oc2ncc(-c3ccccc3)cc2C1=O | 3.16%
